Laboratory results as given in PubChem BioAssay AID1159580 (chemical genetic matrix, 2015).
Where “and” joins values, the source holds several entries; their conditions need not be identical. Equal entries are not always repeated. Hit rate of the full screen: of about 5,500 compounds, about 2,000 (36%) were called active. Not shown: some 18% with an inconclusive outcome. Rule as the data show it: active = normalized growth mostly below about 0.91 (no sharp cut-off); inconclusive = no clear call, values can overlap the other calls; inactive = mostly above about 0.92. This is one part of the list.

Assay: chemical genetic growth profiling, strain panel (AID 1159580);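 also: tested at 20 µM; growth read once vehicle control cultures reached saturation at 30 °C; 1 = growth at the plate median or of vehicle wells; lower values mean less growth of the strain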
Details: S. cerevisiae deletion strains, growth OD

Measured: normalized growth

CNC1(C)C2CCC(C2)C1(C)C (stereo unspecified)
inactive: locus YAL013W, strain DEP1, active compounds read low 0.982 | locus YAL021C, strain ccr4, active compounds read low 0.97 | locus YAL026C, strain drs2, active compounds read low 1 | locus YAL030W, strain snc1, active compounds read low 1 | locus YAL040C, strain CLN3, active compounds read low 1 | locus YBL061C, strain skt5, active compounds read low 0.998 | locus YBR009C, strain hhf1, active compounds read low 0.993 | locus YBR021W, strain FUR4, active compounds read low 1.03 | locus YBR023C, strain chs3, active compounds read low 0.981 | locus YBR171W, strain sec66, active compounds read low 0.986 | locus YBR229C, strain ROT2, active compounds read low 0.961 | locus YBR231C, strain swc5, active compounds read low 0.982 | locus YBR279W, strain paf1, active compounds read low 0.986 | locus YCL011C, strain gbp2, active compounds read low 0.996 | locus YCL016C, strain dcc1, active compounds read low 0.977 | locus YCL029C, strain bik1, active compounds read low 0.991 | locus YCL061C, strain MRC1 (second series), active compounds read low 0.999 | locus YCL061C, strain MRC1, active compounds read low 0.989 | locus YCL069W, strain vba3, active compounds read low 0.997 | locus YCR088W, strain abp1, active compounds read low 0.994 | locus YDL005C, strain med2, active compounds read low 0.992 | locus YDL035C, strain GPR1, active compounds read low 0.993 | locus YDL040C, strain nat1, active compounds read low 0.997 | locus YDL074C, strain BRE1, active compounds read low 0.957 | locus YDL101C, strain DUN1, active compounds read low 0.969 | locus YDL134C, strain PPH21, active compounds read low 0.989 | locus YDL185W, strain tfp1, active compounds read low 0.968 | locus YDL192W, strain arf1, active compounds read low 0.996 | locus YDR001C, strain nth1, active compounds read low 0.996 | locus YDR069C, strain doa4, active compounds read low 1.02 | locus YDR101C, strain arx1, active compounds read low 1.01 | locus YDR137W, strain rgp1, active compounds read low 0.987 | locus YDR150W, strain NUM1, active compounds read low 0.977 | locus YDR159W, strain sac3, active compounds read low 0.994 | locus YDR162C, strain NBP2, active compounds read low 0.913 | locus YDR195W, strain ref2 1 | locus YDR297W, strain sur2, active compounds read low 0.993 | locus YDR318W, strain mcm21, active compounds read low 1.03 | locus YDR334W, strain swr1, active compounds read low 1 | locus YDR335W, strain msn5, active compounds read low 0.999 | locus YDR363W, strain ESC2, active compounds read low 0.993 | locus YDR388W, active compounds read low 1.01 | locus YDR392W, strain spt3, active compounds read low 0.93 | locus YDR502C, strain sam2, active compounds read low 0.984 | locus YEL003W, strain gim4, active compounds read low 1 | locus YEL037C, strain rad23, active compounds read low 0.995 | locus YEL061C, strain CIN8 (second series), active compounds read low 1 | locus YEL061C, strain CIN8, active compounds read low 0.982 | locus YER002W, strain NOP16, active compounds read low 1 | locus YER015W, strain faa2, active compounds read low 1 | locus YER016W, strain bim1, active compounds read low 0.997 | locus YER110C, active compounds read low 0.993 | locus YER111C, strain swi4, active compounds read low 1 | locus YER155C, strain BEM2 (second series), active compounds read low 0.995 | locus YER155C, strain BEM2, active compounds read low 0.987 | locus YER167W, strain BCK2, active compounds read low 1 | locus YFR010W, strain ubp6, active compounds read low 0.993 | locus YGL078C, strain dbp3, active compounds read low 0.992 | locus YGL086W, strain mad1, active compounds read low 1.01 | locus YGL167C, strain pmr1, active compounds read low 0.993 | locus YGL173C, strain kem1, active compounds read low 0.995 | locus YGL227W, strain vid30, active compounds read low 0.987 | locus YGL240W, strain doc1, active compounds read low 0.985 | locus YGL248W, strain PDE1, active compounds read low 0.982 | locus YGL253W, strain hxk2, active compounds read low 1 | locus YGR078C, strain PAC10, active compounds read low 0.978 | locus YGR135W, strain pre9, active compounds read low 0.96 | locus YGR229C, strain SMI1, active compounds read low 0.987 | locus YGR252W, strain gcn5, active compounds read low 1.08 | locus YHR013C, strain ard1, active compounds read low 0.982 | locus YHR027C, strain rpn1, active compounds read low 0.999 | locus YHR030C, strain SLT2, active compounds read low 0.996 and 0.974 | locus YHR079C, strain IRE1 (second series), active compounds read low 0.998 | locus YHR079C, strain IRE1, active compounds read low 0.941 | locus YHR094C, strain hxt1, active compounds read low 0.999 | locus YHR129C, strain ARP1, active compounds read low 0.99 | locus YHR142W, strain chs7, active compounds read low 0.974 | locus YHR200W, strain rpn10, active compounds read low 1 | locus YIL066C, strain RNR3, active compounds read low 0.989 | locus YIL073C, strain SPO22, active compounds read low 1.04 | locus YIL125W, strain kgd1, active compounds read low 0.989 | locus YIR030C, strain dcg1, active compounds read low 0.991 | locus YJL092W, strain hpr5, active compounds read low 0.991 | locus YJL095W, strain BCK1 (second series), active compounds read low 0.996 | locus YJL095W, strain BCK1, active compounds read low 0.996 and 0.958 | locus YJL115W, strain asf1, active compounds read low 0.993 | locus YJL129C, strain trk1, active compounds read low 0.976 | locus YJL134W, strain LCB3, active compounds read low 0.988 | locus YJL154C, strain vps35, active compounds read low 0.994 | locus YJL164C, strain tpk1, active compounds read low 0.985 | locus YJL166W, strain qcr8, active compounds read low 0.991 | locus YJL168C, strain set2, active compounds read low 0.993 | locus YJL187C, strain SWE1 (second series), active compounds read low 0.967 | locus YJL187C, strain SWE1, active compounds read low 0.995 | locus YJR043C, strain POL32, active compounds read low 1.02 | locus YJR066W, strain TOR1, active compounds read low 0.981
